# Results: the supplement of paper PMC9254222
# The full ranking holds about 1,100 compounds; the median of “Wnt reporter firefly/Renilla luciferase ratio relative to plate median” is about 1.1, and the highest 2% start at about 1.6. The entries come from a sample that favours the highest values as a whole.
# Tested on: HEK293T (UBE3A T485A transfected, BAR Wnt reporter)
# Experiment: Wnt reporter firefly/Renilla luciferase ratio relative to plate median (fold (linear ratio)); higher = more Wnt/beta-catenin reporter activation
# Settings: 24 h
# Outline: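 HEK293T cells were seeded at 4500 cells/well in white 384-well plates and grown in DMEM with 10% FBS at 37°C and 5% CO2. The cells were transfected using Fugene 6 with a BAR firefly luciferase Wnt reporter, TK-Renilla and an expression plasmid, and four hours later robots added the chemicals at 0.01–100 uM for 24 h before a Dual-Glo luciferase readout. Wnt activity was taken as the firefly/Renilla ratio and cell health as raw Renilla, each median-centred per plate. Values are averages of four biological replicates.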
SMILES,Wnt reporter firefly/Renilla luciferase ratio (concentration: 0.1 uM),Wnt reporter firefly/Renilla luciferase ratio (concentration: 1 uM),Wnt reporter firefly/Renilla luciferase ratio (concentration: 10 uM),Wnt reporter firefly/Renilla luciferase ratio (concentration: 100 uM),Wnt reporter firefly/Renilla luciferase ratio (concentration: 0.01 uM)
Nc1ccc2ccccc2c1 [2-Naphthylamine],0.991,0.869,0.998,0.629,
CCOc1nc(F)cc2nc(S(=O)(=O)Nc3c(Cl)cccc3Cl)nn12 [Diclosulam],1.38,0.954,1.05,0.892,1.4
CN(C)C(=O)Nc1ccc(Cl)cc1 [Monuron],0.888,0.901,1.09,1.04,
CC(Oc1ccc(Cl)cc1Cl)C(=O)O (configuration not stated) [Dichlorprop],1.21,1.22,1.24,1.32,1.16
Clc1ccc(C(Cl)(Cl)Cl)cc1 [4-Chlorobenzotrichloride],1.23,0.884,1.42,2.38,
CC(C)(C)c1ccc(O)cc1 [4-tert-Butylphenol],0.97,1.1,0.863,1.21,
CC(C)N(C(=O)COc1nnc(C(F)(F)F)s1)c1ccc(F)cc1 [Flufenacet],0.746,0.898,0.605,0.254,0.973
O=[N+]([O-])c1ccc(Cl)cc1 [1-Chloro-4-nitrobenzene],1.04,1.2,1.02,1.38,
O=C(O)c1nc(Cl)ccc1Cl [Clopyralid],1.81,1.02,0.988,1.12,1.17
Cn1sc(Cl)cc1=O [5-Chloro-2-methyl-3(2H)-isothiazolone],1.28,1.07,1.07,0.458,
CCCCOC(=O)[C@@H](C)Oc1ccc(Oc2ccc(C#N)cc2F)cc1 [Cyhalofop-butyl],0.959,1.06,0.848,0.697,1.1
CNC(=O)Oc1cccc2ccccc12 [Carbaryl],1.18,1.07,0.714,0.629,0.987
CCNc1nc(Cl)nc(NC(C)(C)C#N)n1 [Cyanazine],0.905,0.962,0.88,1.15,0.787
c1ccc(N=Nc2ccccc2)cc1 [Azobenzene],1.35,1.05,1.38,1.1,
CN(C)C(=S)[S-].CN(C)C(=S)[S-].[Zn+2] [Ziram],1,0.732,0.577,,
CN(C)C(=O)Nc1cccc(C(F)(F)F)c1 [Fluometuron],1.43,1.1,0.996,1.04,1.3
Nc1cc(Cl)cc(C(=O)O)c1Cl [Chloramben],1.14,1.12,1.34,1.49,
"CN(C)c1ccccc1 [N,N-Dimethylaniline]",1.11,1.11,0.912,1.02,
O=C(Oc1ccc(Br)cc1)N1CCN2CCC1CC2,1.11,0.988,1.09,0.334,
COS(C)(=O)=O [Methyl methanesulfonate],0.999,0.797,1.14,1.24,
"C[C@]12CCC(=O)C=C1CC[C@@H]1[C@@H]2CC[C@]2(C)C(=O)CC[C@@H]12 [4-Androstene-3,17-dione]",1.04,1.01,1.12,0.219,

SMILES,Wnt reporter firefly/Renilla luciferase ratio (concentration: 0.1 uM),Wnt reporter firefly/Renilla luciferase ratio (concentration: 1 uM),Wnt reporter firefly/Renilla luciferase ratio (concentration: 10 uM),Wnt reporter firefly/Renilla luciferase ratio (concentration: 100 uM),Wnt reporter firefly/Renilla luciferase ratio (concentration: 0.01 uM)
N#CC(Br)Br [Dibromoacetonitrile],1.15,1.01,1.17,1.19,
CCOP(=O)(OCC)Oc1nc(Cl)c(Cl)cc1Cl [Chlorpyrifos oxon],0.876,1.02,0.861,0.591,0.967
O=[N+]([O-])C(Br)(CO)CO [Bronopol],1.17,1.15,1.07,,
COP(=S)(OC)Oc1ccc([N+](=O)[O-])c(C)c1 [Fenitrothion],2.01,1.26,1.43,0.976,1.53
O=C(O)c1c(Cl)ccc2cc(Cl)cnc12 [Quinclorac],1.3,1.14,1.14,1.58,1.38
CON(C)C(=O)Nc1ccc(Cl)c(Cl)c1 [Linuron],0.829,1.11,1.17,0.524,1.1
CNC(=O)Oc1cccc2c1OC(C)(C)O2 [Bendiocarb],1.17,1.01,0.983,1.38,1.3
CCNc1nc(Cl)nc(NC(C)C)n1 [Atrazine],1.38,1.15,1.29,1.18,1.45
c1cc2ccc3cccc4ccc(c1)c2c34 [Pyrene],1.09,0.96,1.05,0.354,
CCOC1Oc2ccc(OS(C)(=O)=O)cc2C1(C)C (configuration not stated) [Ethofumesate],0.973,1.03,1.14,1.86,1.05
"N#CC(Br)(Br)C(N)=O [2,2-Dibromo-3-nitrilopropionamide]",1.26,1.24,1.3,1.23,
Cc1cccc([N+](=O)[O-])c1 [3-Nitrotoluene],1.02,1.03,0.836,1.17,
CC(C)N1C(=O)N(c2ccccc2)CSC1=NC(C)(C)C [Buprofezin],1.69,1.16,1.12,0.27,1.25
CCOP(=S)(OCC)SCSCC [Phorate],1.03,0.934,1.08,1.3,
"O=[N+]([O-])c1ccc(Cl)c(Cl)c1 [3,4-Dichloronitrobenzene]",1.21,1.14,1.29,1.54,
CCCCc1ccccc1 [Butylbenzene],0.995,1.31,1.01,0.948,
CC(Cl)(Cl)C(=O)O [Dalapon],1.05,1.18,1.08,1.25,
ClC1(Cl)C2(Cl)C3(Cl)C4(Cl)C(Cl)(Cl)C5(Cl)C3(Cl)C1(Cl)C5(Cl)C24Cl (configuration not stated) [Mirex],1.02,1.05,0.921,1.28,
Nc1c(Cl)cc([N+](=O)[O-])cc1Cl [Dicloran],1.64,0.962,1.29,0.345,1.85
[Cl-].[Cl-].[Hg+2] [Mercuric chloride],1.21,1.07,1.69,,
O=C(O)C1C(C(=O)O)C2(Cl)C(Cl)=C(Cl)C1(Cl)C2(Cl)Cl (configuration not stated) [Chlorendic acid],0.978,1.1,0.935,1.03,
